# Experimental data: PubChem BioAssay; in the data active = activity above about 50%; inactive = the rest
# Assays:
# [1] = biological target: Tumor necrosis factor receptor superfamily member 10B (Homo sapiens) (UniProt O14763); test: caspase-8 TRAIL sensitization, hit retest, confirmation, cell-based, NB7+caspase-8, with/without TRAIL, luminescence panel (AID 651596); conditions: NB7 neuroblastoma + caspase-8, TRAIL sensitization, luminescence viability, with TRAIL, mean of runs, at 10 µM, stronger effect = higher value
# Tumor necrosis factor receptor superfamily member 10B (Homo sapiens), sequence (O14763 whole entry, looked up): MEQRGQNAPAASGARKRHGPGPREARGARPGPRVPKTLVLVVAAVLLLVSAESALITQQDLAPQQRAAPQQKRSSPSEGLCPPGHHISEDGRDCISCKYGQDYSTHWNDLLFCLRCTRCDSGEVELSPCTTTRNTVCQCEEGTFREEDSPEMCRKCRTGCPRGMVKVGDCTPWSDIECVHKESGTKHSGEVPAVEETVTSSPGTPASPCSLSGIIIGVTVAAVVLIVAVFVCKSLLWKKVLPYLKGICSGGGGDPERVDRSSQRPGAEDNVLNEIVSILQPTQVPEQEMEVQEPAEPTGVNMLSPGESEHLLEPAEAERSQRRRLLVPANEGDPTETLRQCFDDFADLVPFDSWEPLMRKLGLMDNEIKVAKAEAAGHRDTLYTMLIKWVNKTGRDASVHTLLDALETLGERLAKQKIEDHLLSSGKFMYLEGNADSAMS
# [2] = as above; conditions: NB7 neuroblastoma + caspase-8, without TRAIL, luminescence viability, without TRAIL, mean of runs, at 10 µM
Compound,activity [1],activity [2]
O=C(CSc1nnc(NC(=O)c2ccccc2)s1)NCc1ccco1,64.5%,73.1%
O=C(CCl)N(c1ccccc1)C1CCCCC1,99.4%,99.8%
N#Cc1nc(Nc2cccc(Cl)c2)c2ncn(C3CCCC3)c2n1,76.7%,57.3%
O=C(Nc1nc(-c2nc3ccccc3s2)cs1)C1CC1,59%,69.9%
c1ccc2c(c1)COc1c3cc4c(cc3nn1-2)OCO4,67.7%,53.8%
Cc1cc(C)c(C)c(S(=O)(=O)N2CCN(c3ncnc4ccccc34)CC2)c1C,40.2%,40.1%
CCCn1c(C)cc(C(=O)COC(=O)c2cc(=O)[nH]c3ccccc23)c1C,61.2%,59.1%
COC(=O)c1ccc(N/C=C/C(=O)c2ccccc2)cc1,61.3%,80.2%
NC(c1csc(NC(=O)Nc2cccc(C(F)(F)F)c2)n1)C1CCCCC1 (stereo not drawn),56.4%,94.9%
COc1ccc(C(=O)/C=C/Nc2cccc(O)c2)cc1,75.9%,42.4%
CC1(C(=O)N/N=C/c2c(F)c(F)c(F)c(F)c2F)CC1(Cl)Cl (stereo not drawn),91.5%,98.4%
CC(C)(C)C1CCc2sc(C(=O)NNC(=O)CCl)cc2C1 (stereo not drawn),98.8%,95.6%
COc1ccc(C=NNC(=O)NN=Cc2ccc(OC)c(OC)c2)cc1OC,69%,65%
CCOc1ccc(N2C(N)=NC(N)=NC2(C)C)cc1,67.3%,82.9%
COc1ccc(/C(N)=N/OC(=O)CC2CCCCC2)cc1OC,83.4%,78.2%
O=S(=O)(c1ccc2c(c1)C(=NO)c1cc(S(=O)(=O)N3CCCCC3)ccc1-2)N1CCCCC1,98.8%,99.3%
CCOC(=O)C1CCN(C(=O)C2c3ccccc3C(=O)N(C)C2c2ccc(OC)cc2)CC1 (stereo not drawn),66.1%,60.9%
O=C(Nc1ccccc1NC(=O)c1c(F)c(F)c(F)c(F)c1F)c1c(F)c(F)c(F)c(F)c1F,90.2%,96.2%
CCCCCCCN(C(=O)CCl)c1cccc(C)c1,99%,99%
O=C(CCl)N1c2ccccc2CCc2ccccc21,99.8%,99.7%
Clc1ccc(-c2nnc(-c3ccccc3)o2)c(Cl)c1,81.8%,79%
O=C(c1ccc2c3n(nc2c1)-c1ccccc1CO3)N1CCCCC1,79.2%,78.4%
Cn1cnc([N+](=O)[O-])c1Sc1nc(N)nc2c1ncn2C1CC(O)C(CO)O1 (stereo not drawn),68.8%,65.6%
CC(=O)Nc1ccc(/C=N/Nc2nc3ccccc3[nH]2)cc1,76.2%,75.5%

Compound,activity [1],activity [2]
Cc1ccc2nc(-c3ccc(NC(=O)C4CCCO4)cc3)[nH]c2c1 (stereo not drawn),72.2%,71.9%
Cc1ccc(NC(=O)c2ccccc2)s1,40.7%,32%
Oc1ccc(-c2cnc(-c3ccc(O)cc3)nc2)cc1,88.2%,93.3%
Nc1ccccc1C#CC(=O)c1ccccc1,33.9%,94.2%
Cc1nn(-c2ccccc2)c(Cl)c1/C=N/NC(=O)c1ccn[nH]1,79.8%,71.3%
O=C(NCCN1CCOCC1)NC1(C(F)(F)F)Oc2ccc(Cl)cc2O1 (stereo not drawn),32.6%,26.8%
Cc1ccc(-c2nc(N/N=C/c3cccnc3)c3ccccc3n2)cc1,94.3%,88.2%
COc1ccc(-c2cc3nc(C)cc(N)n3n2)cc1,90.2%,86.5%
Oc1ccc(-c2nc3ccccc3s2)cc1,47.5%,47.9%
O=C(/C=C/c1ccco1)Nc1ccc2c(c1)OCCO2,71.8%,65.1%
CN1CCN(c2nc(-c3ccc(C(C)(C)C)cc3)nc3ccccc23)CC1,67.9%,69.6%
Cc1cc(C)c(C#N)c(SCc2nc3ccccc3c(=O)[nH]2)n1,82.8%,82.5%
CCOc1ccc(C(=O)Nc2ccc3[nH]ncc3c2)cc1,82.6%,82.7%
O=C(N/N=C/c1cccc([N+](=O)[O-])c1)c1ccc2c(c1)OCCO2,73.3%,61.3%
COc1cccc2oc3cc(C#CC4(O)CCCCC4)ccc3c(=O)c12,71.2%,68.8%
CCCCCC(=O)N1C[C@H](n2cc(COC(=O)c3ccccc3)nn2)[C@@H](O)C[C@@H]1c1ccc(Cl)cc1,72.6%,61%
Cc1ccc(S(=O)(=O)NC(=O)NC2=NC(C)(C)N(c3ccc(Cl)c(Cl)c3)C(N)=N2)cc1,77.4%,84.2%
Cc1ccc(NC(=O)c2nc(S(=O)(=O)Cc3ccccc3)ncc2Cl)cc1,83.5%,96.1%
CCn1cc(-c2cc(C(=O)O)c3ccccc3n2)cn1,65%,58.2%
CCOc1ccc(OCC(=O)N(CCC2=CCCCC2)c2c(N)n(Cc3ccccc3)c(=O)[nH]c2=O)cc1,48.6%,1.7%
Cc1nc2cc(Nc3nnc(-c4ccccc4)c4ccccc34)ccc2n1C,87.9%,83.9%
CCS(=O)(=O)c1ncc(Cl)c(C(=O)Nc2ccc(S(=O)(=O)N(C)c3ccccc3)cc2)n1,99.2%,99.7%
COc1cccc2c1C(CO)N1C(C#N)C3CC(C(=O)O)C(C1C2)N3C (stereo not drawn),59.9%,83.8%
O=C(Nc1ccc2c(c1)OCCO2)c1ccccn1,75.8%,69.1%

Compound,activity [1],activity [2]
COc1ccccc1N1CCN(C2=Nc3cccc4cccc2c34)CC1,63.1%,58.2%
CC(=O)Nc1cccc(-c2csc(Nc3ccc(C)cn3)n2)c1,49.5%,30.4%
CCOC(=O)c1sc2nc3c(SCC(=O)O)cc(C(=O)c4ccccc4O)cn3c(=O)c2c1C,49.1%,42.5%
Cc1ccc(-c2cnc3cc(C)nn3c2)cc1,73.9%,66.8%
CC(C)(C)OC(=O)NCCCCCc1cn([C@@H](CO)C(=O)NCCCCCCCCCCC(=O)N2CCN(C(=O)OC(C)(C)C)CC2)nn1,61.7%,42.1%
COC(=O)C1=C(C(=O)OC)[C@@H]2N(Cc3ccccc3)c3ccccc3[C@@]23C[C@@H](C(=O)OC)N(C(=O)c2cccs2)C3=N1,17.8%,-45.8%
C(=Cc1nc2ccccc2o1)c1ccc2c(c1)OCO2,86.1%,84%
CCCCN(C)C(=O)c1cc2cc3ccc(OC)cc3nc2s1,69.9%,70.3%
COC(=O)c1nc(NC(=S)NC(=O)c2cccs2)sc1C,53.8%,37.9%
CC(C)(C)c1csc(NC(=O)Nc2ccccc2)n1,41.3%,50%
Cc1nn(-c2ccccc2)c(Cl)c1CN(C(=O)CCl)c1cccc2ccccc12,98.8%,99.7%
Nc1ccc(C(=O)NN2C(=O)[C@H](Cl)C2c2ccc(Cl)cc2)cc1 (stereo partly drawn),99.3%,99.5%
COc1cc2ccccc2cc1C(=O)Nc1sc2c(c1C(N)=O)CCN(C(C)C)C2,79.4%,98.2%
Clc1ccc(-n2cnc3c(Cl)ncnc32)cc1Cl,71.7%,79%
COc1ccc(C(=O)Nc2ccccc2C(=O)N/N=C/c2ccncc2)cc1OC,97.7%,96.3%
C/C(=N\Nc1nc2ccccc2[nH]1)c1ccc(N2CCOCC2)cc1,80.9%,74.9%
COc1ccc(/C(N)=N/OC(=O)c2ccc3ccccc3c2)cc1OC,99%,98%
O=C(Nc1cnn(C23CC4CC(CC(C4)C2)C3)c1)c1cnn2c(C(F)(F)F)cc(-c3ccco3)nc12,76.4%,70.3%
CCOC(=O)c1ccc(NC(=O)c2ccc(C)c(S(=O)(=O)N3CCOCC3)c2)cc1,79.3%,69.1%
COc1ccc2oc(-c3ccccc3)cc(=O)c2c1,76.1%,78%
CC(C)(C)c1ccc(C(=O)O/N=C(\N)Cc2cccs2)cc1,98.6%,77.5%
COC(=O)c1ccc2c(c1)C(C)(C)C(/C=C/c1ccc(OC)c(OC)c1OC)=[N+]2C,73.8%,68.9%
N/C(=N\OC(=O)c1cccc(Br)c1)c1ccc(Br)cc1,78.1%,90.1%
NC(N)=Nc1ccc(C=C2C=Cc3ccccc32)cc1,96.6%,68.5%

Compound,activity [1],activity [2]
CNC[C@H](CC1CCCCC1)NC[C@H](Cc1ccccc1)NCCC12CC3CC(CC(C3)C1)C2,98.5%,99.4%
CN(C)S(=O)(=O)c1ccc(C(=O)Nc2nnc(SCC(=O)N3CCOCC3)s2)cc1,62.7%,66%
CCOC(=O)CNC(=O)CSc1nnc(NC(=O)c2ccc(C)cc2)s1,94.5%,92.5%
CCCCN(CC)S(=O)(=O)c1ccc(C(=O)N=c2sc3cc(NC(C)=O)ccc3n2C)cc1,20.9%,53.8%
COc1ccc(/C=N/Nc2cc(OC)ncn2)cc1,53.9%,40.8%
O=C1Nc2ccccc2N(C(=O)c2c(F)cccc2F)C1c1nc2ccccc2[nH]1 (stereo not drawn),47.6%,60.3%
O=C(Nc1nc2c(F)cc(F)cc2s1)c1ccccn1,61.9%,64.5%
O=C(NCCc1ccccc1)C(c1cccs1)N(C(=O)CCl)c1ccc(Cl)cc1 (stereo not drawn),99.5%,99.5%
O=C(/C=C/Nc1ccc(F)cc1)c1cccs1,69.7%,65%
O=C(Nc1ccc2c(c1)OCCO2)c1cc2ccccc2o1,82%,76.8%
COc1ccc2c(c1OC)C(=O)N(c1cccc(C)c1)C2,66.9%,57.9%
C/C(=N\Nc1cccc2cccnc12)c1ccccn1,69.8%,59.6%
COc1ccccc1-c1cc(C(=O)NC2CCN(C)CC2)c2ccc(Cl)c(C)c2n1,89.2%,86%
NC(Cc1ccccc1)c1csc(NC(=O)Nc2ccccc2Oc2ccccc2)n1 (stereo not drawn),61.5%,78.7%
COc1ccc(Oc2c(Cl)cnn(-c3ccccc3)c2=O)cc1,98.4%,94.4%
O=C(CC(Nc1ccc(F)cc1)C(=O)O)c1ccccc1 (stereo not drawn),63.3%,53.1%
Cc1ccc(C(=O)Nc2ccc(Cl)cc2C)c(Cl)c1,56.7%,39.9%
Nc1ccc(C(=O)Nc2nc3ccccc3s2)cc1,44.8%,41%
O=C(Nc1ccc2c(c1)OCCO2)c1ccccc1,53.7%,54.6%
CCCCCCCCC(c1nc2ccccc2[nH]1)N1CCN=C1c1cc2ccccc2[nH]1 (stereo not drawn),54.9%,84.8%
Brc1ccc(-c2ccc(/C=N/Nc3nc4ccccc4[nH]3)o2)cc1,51.5%,42.5%
C#Cc1cccc(Nc2nc(NCc3ccccc3OC)nc3ccsc23)c1,52.1%,37.5%
